Bioassay records (PubChem)
MARV entry inh = qHTS for inhibitors of binding or entry into cells for Marburg Virus; AID 540276, 2011; Potency, µM (titrated, usually from 37.8 µM), for inactives: at the top dose activity change, negative = inhibition, actives largely listed as inhibitors; actives 1.8% (n = 300,000); Marburg virus pseudotyped entry inhibition, cell reporter; calls by dose curve; tested in HEK293 cells; also: potency is read from the fitted curve at half-maximal effect
HCMV inh = qHTS Assay for inhibitors of the human cytomegalovirus (HCMV). activity change, negative = inhibition, % at 57.5 µM. actives 4.5% (n = 410,000). HFF cells, HCMV-luciferase reporter, 72 h; active compounds read low. AID 1259415, 2018; in the data active = activity change below about -60%; inconclusive = no clear call, values can overlap the other calls; inactive = above about -39%
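HFF cells seeded 16 h at 37C, treated with compounds, infected with luciferase-reporter HCMV at MOI 1 PFU/cell; luciferase read at 72 h post infection, normalized to buffer-only and Salinomycin controls.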
HCV inh = qHTS Assay for Inhibitors of Hepatitis C Virus (HCV); Huh7.5.1 HCVcc-Cre infection, luciferase reporter, 44 h; Potency, µM (titrated, usually from 41.8 µM), without a hit: top-dose activity change, negative = inhibition, usual class: inhibitors; actives 3.4% (n = 340,000); AID 651820, 2012; active = well fitted inhibition curve with a large enough effect; inconclusive = small, poorly fitted or top-dose-only effect, or another doubt; inactive = no such curve, though single readings can be large or run the other way; also: potency is read from the fitted curve at half-maximal effect
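1,000 cells/well; 4 h culture; + compound; + HCVcc-Cre (~0.5 moi); 44 h; luciferase substrate, RT 15 min; read 15 sec.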
LASV entry inh = qHTS for Inhibitors of binding or entry into cells for Lassa Virus; Lassa virus pseudotype entry inhibition, cell reporter; Potency, µM (top dose mostly 37.9 µM), for inactives: at the top dose activity change, negative = inhibition, most hits filed as inhibitors; actives 1.2% (n = 300,000); AID 540256, 2011; calls by dose curve; tested in HEK293 cells; also: potency is read from the fitted curve at half-maximal effect; nearly all actives have a fitted effect of over 50% in size
FMDV antiviral = High Throughput Screening for Foot and Mouth Disease Virus Antivirals; actives 1.2% (n = 410,000); Potency, µM (series often up to 57.9 µM), for the others: top-dose activity change, negative = inhibition, usual class: inhibitors; FMDV antiviral cell-based qHTS; calls by dose curve; tested in HEK293T cells; also: read-out not given here; potency is read from the fitted curve at half-maximal effect; nearly all actives have a fitted effect of over 45% in size
* hit, by the source's call; ? = inconclusive; . = no result given; [ ] = remark or other dose. This is a sample that favours compounds with a hit; in the whole collection about 7.9% have one here. % is scaled to controls: 0 for no effect and ±100 for the full control effect.

SMILES | MARV entry inh | HCMV inh | HCV inh | LASV entry inh | FMDV antiviral
COc1ccc(/C(CC2OC(=O)c3ccccc32)=N\NC(N)=O)cc1 (stereo not given) | 2%[46.1 µM] | 1 | 17% | 6% | 11%
Cc1cc(NC(=O)COC(=O)c2c(C)noc2C)ccc1Br | ? | ? | -12% | 17%[46.1 µM] | 23%
CCOc1ccc(C2C(C(=O)Nc3ccccc3C)=C(C)Nc3nnnn32)cc1 (stereo not given) | 5%[46.1 µM] | -14 | . | -21%[46.1 µM] | 6%
COc1ccc(OCc2cccc(C(=O)O)c2)cc1 | ? | -18 | 4% | ? | 1µM*
CN(Cc1ccccc1)c1nccn2ccnc12 | . | -10 | . | . | -1%
COc1ccc(CC2NCCC3(O)CCCCC23)cc1 (stereo not given) | -1% | -8 | 7% | 0% | -15%
Cc1cccc(/C=N/NC(=O)c2c(-c3ccccc3)noc2C)c1O | ? | -113* | ? | -22%[46.1 µM] | -26%
COc1ccc(CNC(=O)c2ccc(NC(=O)N3CCCCc4ccccc43)cc2)c(OC)c1 | . | 3 | . | ? | 1%
CCOc1ccc(NC(=O)Cn2c(=O)nc(-c3ccccc3)c3ccccc32)cc1 | . | 70 | . | 0%[46.1 µM] | 0%
CC(C)CCC(CCN1CCOCC1)c1ccc2c(c1)OCO2 (stereo not given) | 12µM* | -20 | ? | -22% | -26%
Cc1ccnc(N/C=C(/NC(=O)c2ccccc2)C(=O)N/N=C\c2ccc(F)cc2)n1 | -5% | 0 | 1% | -15% | -20%
O=C(Nc1ccc2ccccc2c1)c1ccccc1O | 2.5µM* | -99* | ? | ? | -61%
CCOC(=O)c1ccc(NC(=O)CC2C(=O)N(c3ccc(F)cc3)C(=O)N2Cc2ccc(C)cc2)cc1 (stereo not given) | ? | -8 | . | -11%[46.1 µM] | -9%
COCCNC(=O)C(c1ccccc1F)N(C(=O)C(=O)NC1CCCC1)C1CCCCC1 (stereo not given) | -16%[46.1 µM] | -80* | ? | ? | -1%
CCOCCCNC(=O)C(c1ccc(Cl)cc1)N(Cc1ccc2c(c1)OCO2)C(=O)c1ccc(NC(C)=O)cc1 (stereo not given) | ? | -4 | . | ? | -17%
CC(=NCCc1ccccc1)c1c(O)[nH]c(=O)[nH]c1=O | -7%[46.1 µM] | 6 | 2% | -15% | 6%
O=[N+]([O-])c1cc(-c2ncccn2)c([N+](=O)[O-])s1 | ? | -27 | ? | ? | 40µM*
COC(=O)/C(=C\c1ccc(O)cc1)c1nc2ccccc2[nH]1 | . | 29 | -9% | . | 46%
COc1ccc(N(C)S(=O)(=O)c2cccc(C(=O)Nc3ccc(OC)nc3)c2)cc1 | -22% | -68* | ? | -27% | .
COc1ccc(NC(=O)COc2ccc(/C=C/c3cc[n+](C)cc3)cc2OC)cc1 | -4%[46.1 µM] | -12 | 1% | -4% | 14%
CCN(CC)CCCNC(=O)c1cc2nc3c(c(C(F)(F)F)n2n1)CCc1ccccc1-3 | ? | ? | 1.6µM* | -3% | -9%
O=C1c2ccccc2S(=O)(=O)N1Cc1nc2ccccc2s1 | ? | -73* | 20% | 1µM* | ?
Cc1cccc(/C=N/NC(=O)c2ccc3c(c2)OCCO3)c1O | . | -98* | . | . | .
COc1ccc(-c2ccc3[nH]c4c(c3c2)CCN2C(=O)[C@@H]([C@H](C)O)[C@@H](N(C)C(=O)Nc3cc(Cl)cc(Cl)c3)C[C@@H]42)cc1 | . | 12 | . | . | 0%
O=C(CC(=O)c1ccccc1O)c1cccc(F)c1 | ? | . | -11% | ? | 11%
SMILES | MARV entry inh | HCMV inh | HCV inh | LASV entry inh | FMDV antiviral
CC(=O)c1c(-c2ccc(Cl)cc2)c2ccccc2[nH]c1=O | -11%[46.1 µM] | ? | -17% | ? | -15%
CN(C)Cc1ccccc1Sc1cccc2ccccc12 | 21µM* | -22 | ? | 15µM* | ?
COc1ccccc1CCNc1ncnc2sc(C(=O)N3CCCCC3)c(C)c12 | . | . | . | . | -28%
O=C(Nc1ccc(Cl)cc1)Nc1ccc(Cl)c(C(F)(F)F)c1 | . | -99* | . | . | .
CCc1ccc(N2C(=O)CS(=O)(=O)C23C(=O)N(Cc2ccccc2F)c2ccccc23)cc1 (stereo not given) | . | -7 | . | -18%[46.1 µM] | -4%
CC1=C(C(=O)Nc2ccc([N+](=O)[O-])cc2)C(c2cccc(C(F)(F)F)c2)NC(=S)N1c1ccccc1 (stereo not given) | ? | -98* | ? | ? | -16%
O=C(Nc1cccc2ncccc12)c1cc2ccccc2o1 | 0% | 7 | -9% | 0% | -8%
CC1=C(CO)C(=O)OC([C@@H](C)C2CC[C@H]3C4C[C@H]5O[C@]56[C@@H](O)C=CC(=O)[C@]6(C)C4CC[C@]23C)C1 (stereo not given in full) | . | -107* | ? | . | 7.1µM*
Cc1noc2ncnc(N3CCN(c4ccccc4F)CC3)c12 | . | ? | . | -21%[46.1 µM] | ?
CC1CN(CC(O)COC(c2ccc(Cl)cc2)c2ccc(Cl)cc2)CC(C)O1 (stereo not given) | ? | 53 | 10µM* | -24% | ?
Cc1ccc(C)c(S(=O)(=O)N2CCN(c3nc(CN4CCOCC4)nc4sc(C)c(C)c34)CC2)c1 | . | -13 | ? | . | -7%
CCOC(=O)c1[nH]cnc1N=Nc1c(O)ccc2ccccc12 | ? | -97* | 7.9µM* | ? | -19%
Cc1ccccc1C1(CC(=O)N2CCOCC2)CC(=O)N(Cc2cccnc2)C1=O (stereo not given) | . | . | . | . | -13%
Cc1ccc(CN2CCSc3ccc(C(=O)N4CCN(c5cc(C)ccc5C)CC4)cc32)cc1 | 13%[46.1 µM] | -11 | . | -11%[46.1 µM] | -9%
CCOc1cc(/C=N/Nc2nc3ccccc3[nH]2)cc(Br)c1OCC(=O)N(C)C | ? | -12 | ? | ? | ?
O=C1OC(N2C(=O)CC[C@H]2C(=O)Nc2ccc(Br)cc2F)c2ccccc21 (stereo not given in full) | . | 0 | 4% | . | -23%
C[C@]1(C(=O)O)[C@@H]2CC[C@@H](O2)[C@@]1(C)C(=O)O | 4.1µM* | . | . | . | .
O=C(N/N=C/c1cccc(Br)c1)c1ccc(Br)cc1 | -14%[46.1 µM] | 0 | -16% | 2%[46.1 µM] | -8%
COc1ccc(-c2csc(=Nc3ccccc3)n2CCO)cc1F | ? | -8 | . | -24%[46.1 µM] | ?
CCc1ccc(NC(=O)c2cc(CN3CCOCC3)on2)cc1 | . | 28 | . | 24%[46.1 µM] | -3%
CN1Cc2sc(NC(=S)NC(=O)c3ccccc3)c(C#N)c2CC1(C)C | ? | -76* | ? | ? | ?
N#C/C(=C\c1ccc(Sc2ccc(Cl)cc2)o1)c1nc2ccccc2[nH]1 | ? | -68* | ? | -16% | -30%
Nc1c(C(=O)c2ccc(F)cc2)sc(Nc2ccccc2F)c1S(=O)(=O)c1ccc(Br)cc1 | . | -71* | . | -46%[46.1 µM] | -18%
Cc1onc(-c2ccccc2)c1C(=O)N/N=C/C(Br)=C/c1ccccc1 | ? | -70* | ? | ? | -9%
